Data published in PubChem BioAssay AID1159580 (chemical genetic matrix, 2015).
“And” between values parts separate entries of the source, which are not always exact repeats. Identical values can stand only once. Screen size: about 5,500 compounds; about 2,000 (36%) were called active. About 18% were inconclusive and are not listed. Cut-off read from the data, not from the text of the source: active = normalized growth mostly below about 0.91 (no sharp cut-off); inconclusive = no clear call, values can overlap the other calls; inactive = mostly above about 0.92. The list shows a part of the results.

Assay: chemical genetic growth profiling, strain panel (AID 1159580);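 note: tested at 20 µM; growth read once vehicle control cultures reached saturation at 30 °C; 1 = growth at the plate median or of vehicle wells; lower values mean less growth of the strain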
Conditions: S. cerevisiae deletion strains, growth OD

Measured: normalized growth

NC(=O)c1ncn([C@@H]2O[C@H](CO)[C@@H](O)[C@H]2O)n1
inactive: locus YAL013W, strain DEP1, stronger effect = lower value 1 | locus YAL021C, strain ccr4, stronger effect = lower value 1.02 | locus YAL026C, strain drs2, stronger effect = lower value 0.995 | locus YAL030W, strain snc1, stronger effect = lower value 0.998 | locus YBL061C, strain skt5, stronger effect = lower value 0.975 | locus YBR009C, strain hhf1, stronger effect = lower value 0.992 | locus YBR021W, strain FUR4, stronger effect = lower value 0.965 | locus YBR023C, strain chs3, stronger effect = lower value 0.981 | locus YBR171W, strain sec66, stronger effect = lower value 0.993 | locus YBR229C, strain ROT2, stronger effect = lower value 0.993 | locus YBR231C, strain swc5, stronger effect = lower value 0.997 | locus YBR279W, strain paf1, stronger effect = lower value 0.978 | locus YCL011C, strain gbp2, stronger effect = lower value 0.981 | locus YCL016C, strain dcc1, stronger effect = lower value 0.979 | locus YCL029C, strain bik1, stronger effect = lower value 0.981 | locus YCL061C, strain MRC1, stronger effect = lower value 0.983 | locus YCL069W, strain vba3, stronger effect = lower value 0.996 | locus YCR088W, strain abp1, stronger effect = lower value 0.994 | locus YDL005C, strain med2, stronger effect = lower value 0.982 | locus YDL035C, strain GPR1, stronger effect = lower value 1.02 | locus YDL040C, strain nat1, stronger effect = lower value 0.978 | locus YDL074C, strain BRE1, stronger effect = lower value 1.04 | locus YDL101C, strain DUN1, stronger effect = lower value 0.998 | locus YDL134C, strain PPH21, stronger effect = lower value 1 | locus YDL185W, strain tfp1, stronger effect = lower value 0.978 | locus YDL192W, strain arf1, stronger effect = lower value 0.98 | locus YDR001C, strain nth1, stronger effect = lower value 0.996 | locus YDR069C, strain doa4, stronger effect = lower value 0.989 | locus YDR101C, strain arx1, stronger effect = lower value 0.993 | locus YDR137W, strain rgp1, stronger effect = lower value 0.97 | locus YDR150W, strain NUM1, stronger effect = lower value 0.988 | locus YDR159W, strain sac3, stronger effect = lower value 0.978 | locus YDR162C, strain NBP2, stronger effect = lower value 0.968 | locus YDR195W, strain ref2 0.979 | locus YDR297W, strain sur2, stronger effect = lower value 0.99 | locus YDR318W, strain mcm21, stronger effect = lower value 0.995 | locus YDR334W, strain swr1, stronger effect = lower value 0.99 | locus YDR335W, strain msn5, stronger effect = lower value 0.991 | locus YDR388W, stronger effect = lower value 0.995 | locus YDR392W, strain spt3, stronger effect = lower value 0.995 | locus YDR502C, strain sam2, stronger effect = lower value 0.992 | locus YEL003W, strain gim4, stronger effect = lower value 0.999 | locus YEL037C, strain rad23, stronger effect = lower value 0.993 | locus YEL061C, strain CIN8 (second series), stronger effect = lower value 0.994 | locus YEL061C, strain CIN8, stronger effect = lower value 0.999 | locus YER015W, strain faa2, stronger effect = lower value 0.988 | locus YER016W, strain bim1, stronger effect = lower value 0.988 | locus YER110C, stronger effect = lower value 0.989 | locus YER111C, strain swi4, stronger effect = lower value 0.996 | locus YER155C, strain BEM2 (second series), stronger effect = lower value 0.989 | locus YER155C, strain BEM2, stronger effect = lower value 0.995 | locus YER167W, strain BCK2, stronger effect = lower value 1.01 | locus YFR010W, strain ubp6, stronger effect = lower value 0.999 | locus YGL078C, strain dbp3, stronger effect = lower value 0.985 | locus YGL086W, strain mad1, stronger effect = lower value 0.997 | locus YGL167C, strain pmr1, stronger effect = lower value 0.983 | locus YGL173C, strain kem1, stronger effect = lower value 0.974 | locus YGL227W, strain vid30, stronger effect = lower value 0.986 | locus YGL240W, strain doc1, stronger effect = lower value 0.984 | locus YGL248W, strain PDE1, stronger effect = lower value 0.996 | locus YGL253W, strain hxk2, stronger effect = lower value 0.982 | locus YGR078C, strain PAC10, stronger effect = lower value 1.02 | locus YGR135W, strain pre9, stronger effect = lower value 0.979 | locus YGR229C, strain SMI1, stronger effect = lower value 1.01 | locus YGR252W, strain gcn5, stronger effect = lower value 0.993 | locus YHR013C, strain ard1, stronger effect = lower value 0.953 | locus YHR027C, strain rpn1, stronger effect = lower value 0.974 | locus YHR030C, strain SLT2, stronger effect = lower value 0.999 and 0.988 | locus YHR079C, strain IRE1 (second series), stronger effect = lower value 1 | locus YHR079C, strain IRE1, stronger effect = lower value 0.98 | locus YHR094C, strain hxt1, stronger effect = lower value 0.981 | locus YHR129C, strain ARP1, stronger effect = lower value 1.01 | locus YHR142W, strain chs7, stronger effect = lower value 0.999 | locus YHR200W, strain rpn10, stronger effect = lower value 0.993 | locus YIL066C, strain RNR3, stronger effect = lower value 0.995 | locus YIL073C, strain SPO22, stronger effect = lower value 0.946 | locus YIL125W, strain kgd1, stronger effect = lower value 0.997 | locus YIR030C, strain dcg1, stronger effect = lower value 0.99 | locus YJL092W, strain hpr5, stronger effect = lower value 0.992 | locus YJL095W, strain BCK1 (second series), stronger effect = lower value 0.987 | locus YJL095W, strain BCK1, stronger effect = lower value 1.02 and 0.977 | locus YJL115W, strain asf1, stronger effect = lower value 0.994 | locus YJL129C, strain trk1, stronger effect = lower value 0.995 | locus YJL134W, strain LCB3, stronger effect = lower value 1 | locus YJL154C, strain vps35, stronger effect = lower value 1.01 | locus YJL164C, strain tpk1, stronger effect = lower value 0.978 | locus YJL166W, strain qcr8, stronger effect = lower value 0.988 | locus YJL168C, strain set2, stronger effect = lower value 1 | locus YJL187C, strain SWE1 (second series), stronger effect = lower value 0.983 | locus YJL187C, strain SWE1, stronger effect = lower value 0.986 | locus YJR043C, strain POL32, stronger effect = lower value 0.977 | locus YJR066W, strain TOR1, stronger effect = lower value 0.959
